An excerpt weighted towards active compounds, which were near 2.7% of everything screened.
SENP6 inh: blocks the human protease SENP6; Recombinant SENP6 catalytic domain, aminoluciferin luminescence; Q9GZR1; inhibition, % at 10 µM; AID 2599; 330,000 tested, 1.8% active;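 active = inhibition above about 50% at the single tested dose, limit read from the data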;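 note: plate controls were DMSO wells with enzyme for no effect and DMSO wells lacking enzyme for full effect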
Target sequence (Q9GZR1 628-1112 limits assumed): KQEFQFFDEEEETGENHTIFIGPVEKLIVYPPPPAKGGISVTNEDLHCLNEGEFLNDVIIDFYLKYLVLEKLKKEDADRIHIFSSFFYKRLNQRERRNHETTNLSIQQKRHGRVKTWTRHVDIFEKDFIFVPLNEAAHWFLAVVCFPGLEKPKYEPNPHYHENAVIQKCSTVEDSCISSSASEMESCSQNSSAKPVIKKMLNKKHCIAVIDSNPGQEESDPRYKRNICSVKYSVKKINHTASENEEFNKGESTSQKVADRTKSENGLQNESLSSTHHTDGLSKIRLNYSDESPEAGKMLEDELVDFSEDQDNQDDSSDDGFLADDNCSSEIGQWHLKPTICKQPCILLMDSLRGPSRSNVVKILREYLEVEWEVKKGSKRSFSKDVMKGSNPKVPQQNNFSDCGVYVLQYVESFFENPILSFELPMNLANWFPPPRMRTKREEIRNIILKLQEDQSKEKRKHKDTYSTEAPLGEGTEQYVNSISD
SENP8 block-1: blocks the human protease SENP8 | AID 2540 | inhibition, % at 10 µM | 330,000 tested, 1.2% active | Q96LD8 | purified SENP8, Z-RLRGG-aminoluciferin cleavage, luminescence; in the data active = inhibition above about 50%
SENP7 block: SENP7 protease inhibition; recombinant SENP7, Z-RLRGG-aminoluciferin luminescence, 40 min; 330,000 tested, 1.5% active; AID 434973; inhibition, % at 5 µM;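 active = inhibition above about 50% at the single test dose, limit read from the data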;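 note: plate controls were DMSO with enzyme for no effect and no enzyme buffer wells for full effect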
HSP90 inh: HSP90 refolding inhibition in rabbit reticulocyte lysate; luciferase refolding luminescence, 3 h; inhibition, % at 5.6 µM; 290,000 tested, 0.91% active;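 active = inhibition above the screen-wide mean plus 3 SD, computed separately per campaign, cut at about 16% in these data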;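 note: 0% = DMSO wells and 100% = 60 µM geldanamycin wells; inhibitors lower the luminescence because luciferase stays unfolded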
SENP8 block-2: blocks human SENP8 cleavage of Nedd8 substrate; inhibition, % at 20 µM; recombinant SENP8, Nedd8 substrate fluorescence; Q96LD8; 360,000 tested, 0.64% active; in the data active = inhibition mostly above about 40%, no sharp cut-off; inactive = mostly below about 27%
SENP8 conf: confirmation of human SENP8 protease inhibitors; 6,200 tested, 40% active; shares compounds with SENP7 block; Recombinant SENP8, Z-RLRGG-aminoluciferin luminescence, 60 min; AID 488912; inhibition, % at 12.5 µM;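 active = mean inhibition across replicates above about 50%, limit read from the data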
SENP6 confirm: confirmation of human SENP6 protease inhibitors. shares compounds with SENP7 block. recombinant SENP6, Z-RLRGG-aminoluciferin luminescence. inhibition, % at 12.5 µM. 6,200 tested, 58% active
SENP7 confirm: confirmation of human SENP7 protease inhibitors. AID 488917. inhibition, % at 12.5 µM. 6,200 tested, 69% active. shares compounds with SENP7 block. recombinant SENP7, Z-RLRGG-aminoluciferin luminescence, 40 min
Casp3 SENP sel: selectivity test for SENP inhibitors: human caspase-3 inhibition. purified caspase-3, Z-DEVD-aminoluciferin luminescence, 60 min. shares compounds with SENP7 block. 6,200 tested, 60% active. inhibition, % at 12.5 µM;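 active = mean inhibition above about 50%, limit read from the data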;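 note: plate controls were enzyme with DMSO for no effect and wells without caspase-3 for full effect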
Luc interf: counter-screen for SENP inhibitors: luminescence interference | shares compounds with SENP7 block | Pre-incubated SENP8/Z-RLRGG-aminoluciferin, luciferase luminescence interference | inhibition, % at 12.5 µM | 6,200 tested, 39% active | AID 488919;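 active = mean inhibition above about 50% when retested at one dose, limit read from the data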;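 note: plate controls were DMSO wells with completed reaction for no effect and substrate without enzyme for full effect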
The depositor's hits bear a star.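 Rule for the calls, unless noted: active = mean inhibition above about 50% in the one-dose retest (limit read from the data); inactive = the rest.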

Results for Cc1c(C(=O)N2CCC(C)CC2)oc2ccc(S(=O)(=O)N3CCC4(CC3)OCCO4)cc12 ?
SENP6 inh: 5.7; SENP8 block-1: 3.4; SENP7 block: 75.1*; HSP90 inh: 2.3; SENP8 block-2: 7.6; SENP8 conf: 6.0; SENP6 confirm: 7.8; SENP7 confirm: 6.6; Casp3 SENP sel: 2.8; Luc interf: 1.7

How did COc1ccc2nc(NCc3ccccc3)[nH]c2c1 do in these assays?
SENP6 inh: -2.9; SENP8 block-1: -4.7; SENP7 block: 3.2; HSP90 inh: -1.9; SENP8 block-2: 8.6

What do the screens show for `COc1cccc(NC(=O)NCCCCc2ccccc2)c1`?
SENP6 inh: 12.7; SENP8 block-1: -0.1; SENP7 block: 7.2; HSP90 inh: 1.5; SENP8 block-2: 0.5

Results for O=C(COc1ccc(Cc2ccccc2)cc1)c1ccc(F)cc1 ?
SENP6 inh: 59.9*; SENP8 block-1: 26.3; SENP7 block: 52.0*; HSP90 inh: 3.6; SENP8 block-2: 1.1; SENP8 conf: 19.3; SENP6 confirm: 36.1; SENP7 confirm: 50.8*; Casp3 SENP sel: 24.7; Luc interf: 10.9

Results for Nc1nc2ccccc2n1/N=C/c1ccc2c(c1)OCO2 ?
SENP6 inh: 90.4*; SENP8 block-1: 84.2*; SENP7 block: 90.0*; HSP90 inh: -6.4; SENP8 block-2: 5.9; SENP8 conf: 86.1*; SENP6 confirm: 86.5*; SENP7 confirm: 97.6*; Casp3 SENP sel: 85.5*; Luc interf: 82.0*

Results for CCc1ccc(/C=N\NC(=O)c2ccc(Br)o2)s1 ?
SENP6 inh: 54.9*; SENP8 block-1: 15.4; SENP7 block: 31.4; HSP90 inh: 2.0; SENP8 block-2: -26.5; SENP8 conf: 40.7; SENP6 confirm: 37.3; SENP7 confirm: 76.0*; Casp3 SENP sel: 67.2*; Luc interf: 53.7*

Results for CC(C)c1ccc(/C=C/C2=NNC(=O)CC2)cc1 ?
SENP6 inh: 47.7; SENP8 block-1: 27.2; SENP7 block: 48.3; HSP90 inh: 1.5; SENP8 block-2: 3.2

How did COc1ccc(C(=O)/C=C/Nc2ccccn2)c(OC)c1 do in these assays?
SENP6 inh: 2.7; SENP8 block-1: -1.4; SENP7 block: 13.7; HSP90 inh: 4.0; SENP8 block-2: -331.9

How did C/C(=N/OCc1ccc(Br)cc1)c1ccccn1 do in these assays?
SENP6 inh: -6.3; SENP8 block-1: 81.9*; SENP7 block: 90.9*; HSP90 inh: -1.6; SENP8 block-2: 30.6; SENP8 conf: 3.7; SENP6 confirm: 87.8*; SENP7 confirm: 99.5*; Casp3 SENP sel: 75.1*; Luc interf: 49.1

What do the screens show for `Cc1nn(-c2ccccc2)c(N)c1N=Nc1cccnc1`?
SENP6 inh: -12.7; SENP8 block-1: -6.6; SENP7 block: -2.0; HSP90 inh: -1.5; SENP8 block-2: 31.4

Results for Oc1[nH]c2ccccc2c1N=Nc1cccc(Cl)c1 ?
SENP6 inh: 36.3; SENP8 block-1: 46.8; SENP7 block: 63.7*; HSP90 inh: 10.4; SENP8 block-2: 23.5; SENP8 conf: -20.5; SENP6 confirm: -1.5; SENP7 confirm: 14.0; Casp3 SENP sel: 8.4; Luc interf: -4.9

Results for O=S(=O)(Nc1ccc(-c2nc3cccnc3s2)cc1)c1ccc(Cl)s1 ?
SENP6 inh: 58.1*; SENP8 block-1: 33.8; SENP7 block: 4.0; HSP90 inh: 3.1; SENP8 block-2: -411.5; SENP8 conf: 35.9; SENP6 confirm: 33.5; SENP7 confirm: 54.3*; Casp3 SENP sel: 27.9; Luc interf: 22.8

Results for Cc1nc(Nc2ccccc2)sc1C(=O)c1ccccc1 ?
SENP6 inh: -6.8; SENP8 block-1: -8.5; SENP7 block: 4.6; HSP90 inh: -1.4; SENP8 block-2: -19.9
